Here are results for 94 sequences from publication PMC6212790, “How bacterial xenogeneic silencer rok distinguishes foreign from self DNA in its resident genome”.

In all, about 33,000 sequences were measured (“e-score”: median about -0.037, highest 2% from about 0.34 on). What follows is part of a selection rich in the highest values, with near analogues and random picks from the rest.

This test deals with T1, GST-Rok (full length) (Bacillus subtilis subsp. subtilis str. …, UniProt O34857 1-191).
T1 sequence: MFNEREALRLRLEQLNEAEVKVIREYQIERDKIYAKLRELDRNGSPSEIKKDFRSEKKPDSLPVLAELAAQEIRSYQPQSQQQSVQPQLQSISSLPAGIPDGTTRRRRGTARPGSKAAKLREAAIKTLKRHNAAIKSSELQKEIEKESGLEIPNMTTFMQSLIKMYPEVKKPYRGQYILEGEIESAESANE
The experiment in a line: protein binding microarray; Rok is a gene silencer of Bacillus subtilis; high values mean tight binding. As to conditions: protein: recombinant; tags: GST (pTH5325, pDEST15-Magic modified); dsDNA, one strand shown. The procedure, abridged:
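Every oligonucleotide joins a 25-mer constant primer to a 35-mer variable part drawn from a de Bruijn sequence of order 10, so each non-palindromic 8-mer appears at least 32 times and each palindromic 8-mer 16 times. The preference for every 8-mer is reported as a unitless, rank-based enrichment score (E-score). This score spans 0.5 for the most favored 8-mer to −0.5 for the most disfavored.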
For the sequence ATAGGTCC, the binding signal is 0.123 E-score.

Consider GATATTAA, for which the binding signal was found to be 0.365 E-score.

On to AGTACGAT, for which the binding signal amounted to 0.134 E-score. Turning to CGTAGATA, the binding signal came out at 0.258 E-score.

With ATAATTAC, the binding signal was found to be 0.385 E-score. For AAAACTCT, the binding signal turned out to be 0.171 E-score. As for ACATAAAC, the figure is 0.257 E-score. With AAACTAAG, the binding signal is 0.345 E-score. To CTATAATC belongs 0.279 E-score; to GACCATAA, -0.0227 E-score.

As for AATAGATT, the binding signal turned out to be 0.388 E-score. As for CGACGCAA, the figure is 0.0906 E-score.

On to ACAGCGAT, for which the binding signal was -0.0187 E-score. For GACTAGTA, the binding signal was 0.365 E-score. Regarding CAATATAA, the binding signal was 0.213 E-score.

Consider ACCTATTG, for which the binding signal came to 0.182 E-score. Regarding GGTAAATA, the binding signal was 0.299 E-score. Turning to ATACTAGC, the binding signal was 0.321 E-score.

On to ACATTTAC, for which the binding signal is 0.313 E-score.

Consider AAATGATT, for which the binding signal is -0.0952 E-score.

For AACAGTAG, the binding signal came to 0.354 E-score. To CTGGAAAG belongs -0.166 E-score. As for ATTTCTAG, the figure is 0.333 E-score; as for CAATTGTA, 0.339 E-score; as for CAATACGA, 0.00373 E-score. Take CGCGACAG: the binding signal amounted to 0.0354 E-score. As for ATGTACAT, the figure is 0.409 E-score.

As to ACTTACAA, the binding signal is 0.176 E-score. As for CGCGCTGA, the figure is 0.105 E-score. For AAAATAGT, the binding signal is 0.407 E-score.

For the sequence AGTAGTTC, the binding signal worked out at 0.413 E-score. To ATTAACTC belongs 0.092 E-score; to CGGCATGA, -0.101 E-score. Regarding TGTAGGAA, the binding signal was 0.0806 E-score. To AAACATCT belongs 0.0882 E-score. As to CACATCTC, the binding signal was 0.0106 E-score. With CATACCGC, the binding signal turned out to be -0.0931 E-score. Turning to GTTAACGA, the binding signal was 0.241 E-score.

Take CTTAAAAG: the binding signal was found to be -0.119 E-score.

Regarding GACACGAC, the binding signal came out at -0.0441 E-score. Take AGCAGTAT: the binding signal came out at 0.015 E-score.

Regarding CAACTACC, the binding signal is 0.303 E-score. For the sequence ACATATGA, the binding signal worked out at 0.069 E-score. With AAATATGT, the binding signal was found to be 0.338 E-score.

With CCATCTAG, the binding signal is -0.0113 E-score. On to CTAAGCCA, for which the binding signal is 0.0287 E-score. As for CAAACTAG, the figure is 0.329 E-score; as for AAACCCGT, -0.0147 E-score. On to TCTATCAA, for which the binding signal was 0.212 E-score. As for ATGTAAAC, the figure is 0.0692 E-score; as for AACTAATT, 0.32 E-score. As for AAGATTAG, the figure is 0.197 E-score; as for AACTACGA, 0.292 E-score. As for CGAACTAG, the figure is 0.319 E-score; as for ACGGAAAC, -0.0398 E-score.

As for GACATATA, the binding signal came out at 0.277 E-score.

Turning to GGGAATGA, the binding signal was -0.0881 E-score.

For GTGTACAA, the binding signal was 0.167 E-score.

CACGGTAG: the binding signal was 0.264 E-score. Turning to ACTAGTAA, the binding signal was 0.382 E-score. ATCTACTA: the binding signal was 0.446 E-score.

Regarding CGGGCAGC, the binding signal came to -0.142 E-score.

Regarding ATTCGAAA, the binding signal came out at 0.159 E-score. As for ACTTACAT, the figure is 0.349 E-score; as for CAGTTACA, 0.24 E-score; as for AGTAATAC, 0.26 E-score.

Turning to AGCTTAGG, the binding signal came to 0.072 E-score. To AAATTCTC belongs 0.0375 E-score; to GCACTCAA, -0.134 E-score; to CGAATATA, 0.321 E-score. As for GGCAGCTA, the figure is -0.0821 E-score.

With ACCTTAAC, the binding signal is -0.0118 E-score. To CAACTACA belongs 0.18 E-score.

For AATACTGA, the binding signal was 0.188 E-score. To CCTGTAAG belongs -0.159 E-score; to CTGGAACA, -0.0188 E-score; to TAAATCGA, 0.0795 E-score. Take GATAGTTA: the binding signal is 0.391 E-score.

As for CATAATCA, the binding signal came to 0.164 E-score. As to ACTATTGA, the binding signal was 0.288 E-score. On to AATAAGGC, for which the binding signal is -0.0153 E-score. To CAATTGTC belongs -0.0649 E-score; to ATATATAC, 0.396 E-score; to CAATTATC, 0.2 E-score. To AACCTTAC belongs 0.0321 E-score; to AGATTTTA, 0.294 E-score.

Consider ATATAGAC, for which the binding signal is 0.0949 E-score. Take CCTATCTA: the binding signal is 0.34 E-score. To GTATTCAA belongs 0.0317 E-score; to CTATATCA, 0.231 E-score; to CGAACCCG, -0.099 E-score. As for AATTTGTA, the figure is 0.352 E-score; as for CTAATGAA, 0.0765 E-score. As for CGTATCGA, the figure is 0.0045 E-score.
